Results published in the antibiotic and cytotoxicity screens of Wong et al. (2023).
In all, about 39,000 compounds went through this assay and about 1,500 (3.8%) were called active. The entries come from a sample that favours actives as a whole.

These compounds were tested on HSkMC (human skeletal muscle cells) (assay: cytotoxicity call (relative viability < 0.9)). Conditions: 10 µM.

Structure (SMILES)	cytotoxicity call
COc1ccc(CCNC(=O)[C@@]2(Sc3ccc(C)cc3)CC(=O)N(C(C)C)[C@@H]2c2ccc(CO)cc2)cc1	inactive
COc1ccc(-c2cn(CCNC(=O)[C@H](Cc3ccccc3)NS(=O)(=O)c3ccc(C)cc3)nn2)cc1OC	inactive
C[C@@H]1CCCCO[C@@H](CN(C)C(=O)Nc2ccccc2)[C@H](C)CN([C@H](C)CO)C(=O)c2cc(NC(=O)CCC(F)(F)F)ccc2O1	inactive
O=C(NCC1CC1)c1cc2c(c(-c3cccc(-c4ccccc4F)c3)n1)[C@@H](CCO)N(C(=O)CC1CC1)C2	inactive
C[C@H](CO)N1C[C@H](C)[C@@H](CN(C)C(=O)Nc2cccc3ccccc23)Oc2c(NS(=O)(=O)c3cccs3)cccc2C1=O	inactive
C[C@H](CO)N1C[C@H](C)[C@@H](CN(C)Cc2ccc(-c3ccccc3)cc2)Oc2ccc(NC(=O)Nc3cccc4ccccc34)cc2C1=O	inactive
CCS(=O)(=O)Nc1ccc2c(c1)C(=O)N(C)[C@H]1CC[C@@H](CC(=O)N[C@H]3CCN(Cc4ccccc4)C3)O[C@@H]1CO2	inactive
N#C[C@H]1NCc2cnnn2Cc2ccccc21	inactive
COc1ccc(NC(=O)N(C)C[C@H]2OCCCC[C@@H](C)Oc3ccc(NS(=O)(=O)c4ccc(Cl)cc4)cc3C(=O)N([C@@H](C)CO)C[C@H]2C)cc1	inactive
COc1ccc(NC(=O)N(C)C[C@H]2OCCCC[C@H](C)Oc3ccc(NC(=O)C4CCCCC4)cc3C(=O)N([C@@H](C)CO)C[C@H]2C)cc1	inactive
COc1ccccc1CNC(=O)C[C@H]1C[C@H]2c3cc(NC(=O)C4CCOCC4)ccc3O[C@H]2[C@@H](CO)O1	inactive
C[C@H](CO)N1C[C@H](C)[C@@H](CN(C)S(=O)(=O)c2cccs2)Oc2ccc(NS(=O)(=O)c3ccc(F)cc3)cc2C1=O	inactive
Cc1ccc2c(c1)/C(=C/c1ccncc1)c1cc3ccccc3nc1-2	inactive
COC1C(OC(N)=O)C(O)C(Oc2ccc3c([O-])c(NC(=O)c4ccc(O)c(CC=C(C)C)c4)c(=O)oc3c2C)OC1(C)C.[Na+] (stereo not given)	inactive
O=C(NO)c1cn(-c2cccc(C(=O)N3CCC4(CC3)C(=O)NCN4c3ccccc3)c2)nn1	active
C[C@@H]1CCCCO[C@H](CN(C)Cc2ccc(C(F)(F)F)cc2)[C@H](C)CN([C@@H](C)CO)C(=O)c2cc(NC(=O)Nc3ccc4c(c3)OCO4)ccc2O1	inactive
C[C@@H]1CN([C@H](C)CO)C(=O)c2cc(NC(=O)Nc3ccc(C(F)(F)F)cc3)ccc2O[C@@H]1CN(C)Cc1ccncc1	inactive
C[C@H]1CN([C@@H](C)CO)C(=O)Cc2cc(NC(=O)Cc3cn(C)c4ccccc34)ccc2O[C@@H]1CN(C)Cc1ccc(C(=O)Nc2ccccc2N)cc1	inactive
CCCC#Cc1cnc2c(c1)C(=O)N([C@H](C)CO)C[C@H](C)[C@H](CN(C)S(=O)(=O)c1cn(C)cn1)O2	inactive
COc1ccc2c3c([nH]c2c1)[C@H](CO)N(Cc1ccc(cc1)Cl)C[C@]13CCN(CCc2ccccc2)CC1	inactive
O=C(C[C@H]1CC[C@H]2[C@@H](COC[C@@H](O)CN2C(=O)c2cccnc2)O1)NCc1ccc(-c2ccccc2)cc1	inactive
Cc1noc(C)c1NC(=O)N(C)C[C@H]1Oc2ccc(NC(=O)CCCN(C)C)cc2C(=O)N([C@@H](C)CO)C[C@H]1C	inactive
O=C(C[C@H]1CC[C@H]2[C@@H](COC[C@@H](O)CN2S(=O)(=O)c2ccc(Oc3ccccc3)cc2)O1)NC1CCC1	inactive
C[C@@H]1CN([C@H](C)CO)C(=O)c2cc(NC(=O)Nc3ccc(C(F)(F)F)cc3)ccc2O[C@@H](C)CCCCO[C@@H]1CN(C)CC1CCCCC1	active

Structure (SMILES)	cytotoxicity call
C[C@@H]1CCCCO[C@@H](CN(C)C(=O)Nc2ccc(C(F)(F)F)cc2)[C@@H](C)CN([C@@H](C)CO)C(=O)c2cc(NC(=O)C3CCCCC3)ccc2O1	inactive
COc1cccc(OC)c1C(=O)O[C@H]1[C@@H]2OC(=O)[C@H](Cc3cccc(Br)c3)C/C=C/C[C@@H](Cc3cccc(Br)c3)C(=O)O[C@H]2[C@@H](OC)O[C@@H]1CO	inactive
COc1cc(Nc2ncc(F)c(Nc3ccc4c(n3)N(COP(=O)(O)O)C(=O)C(C)(C)O4)n2)cc(OC)c1OC	active
Cc1ccc(S(=O)(=O)Nc2ccc3c(c2)C(=O)N([C@@H](C)CO)C[C@H](C)[C@@H](CN(C)Cc2ccc(Cl)c(Cl)c2)OCCCC[C@@H](C)O3)cc1	active
COC1C=COC2(C)Oc3c(C)c(O)c4c(O)c(c(C=NN5CCN(C6CCCC6)CC5)c(O)c4c3C2=O)NC(=O)C(C)=CC=CC(C)C(O)C(C)C(O)C(C)C(OC(C)=O)C1C (stereo not given)	inactive
Nc1ccc(NC(=O)CCN2CCOCC2)cc1	inactive
Cc1ccc(S(=O)(=O)N(C)C[C@@H]2Oc3cc(C#Cc4ccncc4)ccc3S(=O)(=O)N([C@@H](C)CO)C[C@@H]2C)cc1	inactive
C[C@@H]1CN([C@H](C)CO)C(=O)c2cc(NC(=O)Cc3cn(C)c4ccccc34)ccc2O[C@H]1CN(C)Cc1ccc(-c2ccccc2)cc1	inactive
C[C@@H]1CCCCO[C@H](CN(C)Cc2ccc(C(F)(F)F)cc2)[C@H](C)CN([C@H](C)CO)C(=O)c2cc(NC(=O)Nc3ccccc3)ccc2O1	active
C[C@H]1CN([C@@H](C)CO)C(=O)c2cc(NC(=O)Nc3ccc(C(F)(F)F)cc3)ccc2O[C@@H]1CN(C)Cc1ccc(Cl)c(Cl)c1	inactive
C[C@@H]1CN([C@@H](C)CO)C(=O)c2cc(NC(=O)Nc3ccccc3)ccc2O[C@@H]1CN(C)Cc1ccc(-c2ccccc2)cc1	active
C[C@H](CO)N1C[C@H](C)[C@H](CN(C)S(=O)(=O)c2cn(C)cn2)Oc2ccc(NC(=O)Cc3ccccc3)cc2C1=O	inactive
C[C@H](CO)N1C[C@H](C)[C@H](CN(C)Cc2ccccc2)Oc2c(NC(=O)Nc3ccc(C(F)(F)F)cc3)cccc2C1=O	inactive
Cc1ccc(S(=O)(=O)Nc2ccc3c(c2)C(=O)N([C@@H](C)CO)C[C@H](C)[C@@H](CN(C)Cc2ccc(Cl)c(Cl)c2)O3)cc1	active
CN1CCN(C(=O)C[C@H]2CC[C@@H]3[C@H](COC[C@H](O)CN3C(=O)Nc3ccc4c(c3)OCO4)O2)CC1	inactive
COc1ccc(S(=O)(=O)Nc2ccc3c(c2)C(=O)N([C@@H](C)CO)C[C@@H](C)[C@H](CN(C)Cc2ccc(Cl)c(Cl)c2)O3)cc1	inactive
CN1C(=O)c2cc(NC(=O)C3CCOCC3)ccc2OC[C@@H]2O[C@H](CC(=O)NCc3ccc4c(c3)OCO4)CC[C@@H]21	inactive
C[C@H]1CN([C@@H](C)CO)C(=O)c2cc(NC(=O)Cc3cn(C)c4ccccc34)ccc2O[C@@H]1CN(C)S(C)(=O)=O	inactive
C=CCNC(=O)[C@H]1[C@@H]2C(=O)O[C@@H](c3ccccc3)[C@@H](c3ccccc3)N2[C@@H](c2ccccc2OCCO)[C@]12C(=O)Nc1ccc(C#CC3=CCCCC3)cc12	active
C[C@H](CO)N1C[C@H](C)[C@@H](CN(C)Cc2ccc(C(F)(F)F)cc2)OCCCC[C@H](C)Oc2ccc(NS(=O)(=O)c3ccc(Cl)cc3)cc2C1=O	active
C[C@H]1CN([C@@H](C)CO)C(=O)CCCn2nncc2CO[C@H]1CN(C)S(=O)(=O)c1cn(C)cn1	inactive
NCC[C@H]1CC[C@@H](NC(=O)c2ccccc2F)[C@@H](CO)O1	inactive
O=C(C[C@@H]1CC[C@H]2[C@@H](COC[C@@H](O)CN2S(=O)(=O)c2ccc(Cl)cc2)O1)NCCN1CCCC1	inactive
COc1ccc(S(=O)(=O)Nc2ccc3c(c2)CC(=O)N([C@@H](C)CO)C[C@H](C)[C@@H](CN(C)S(=O)(=O)c2cn(C)cn2)O3)cc1	inactive

Structure (SMILES)	cytotoxicity call
COCOc1ccc2cc(Br)ccc2c1-c1c(OCOC)ccc2cc(Br)ccc12	active
Cc1cccnc1[C@@H](NC(=O)C1CCN(CCOc2ccc(Cl)cc2Cl)CC1)c1ccc(Cl)cc1	inactive
COc1ccc(S(=O)(=O)Nc2ccc3c(c2)CC(=O)N([C@@H](C)CO)C[C@H](C)[C@@H](CN(C)Cc2ccc(Oc4ccccc4)cc2)O3)cc1	active
O=C(N[C@H]1C=C[C@H](CC(=O)N2CCOCC2)O[C@H]1CO)c1ccccn1	inactive
Cc1ccccc1S(=O)(=O)N1C[C@H](O)COC[C@@H]2O[C@@H](CC(=O)NCc3ccccc3Cl)CC[C@H]21	inactive
C[C@H](CO)N1C[C@H](C)[C@H](CN(C)S(=O)(=O)c2ccccc2)OCCCC[C@H](C)Oc2ccc(NC(=O)NC3CCCCC3)cc2C1=O	inactive
C[C@H]1CCCCO[C@H](CN(C)Cc2ccccc2)[C@@H](C)CN([C@@H](C)CO)C(=O)c2cc(NC(=O)Nc3cccc4ccccc34)ccc2O1	active
NC(=O)c1ncn([C@@H]2O[C@H](CO)[C@@H](O)[C@H]2O)n1	inactive
CC1(C)C(=O)C=CC2(C)C1CC(=O)C1(C)C2CCC2(C)C(c3ccoc3)OC(=O)C3OC321 (stereo not given)	inactive
C[N+](C)(C)CCCCNC(=O)[C@H]1C[C@H]2C(=O)N3CCC[C@H]3C(=O)N2[C@H]1c1cccc(OCCO)c1	inactive
COc1cccc(-c2cn(CC[C@H]3CC[C@H](NC(=O)CN(C)C)[C@H](CO)O3)nn2)c1	inactive
COc1ccc(NC(=O)N(C)C[C@@H]2Oc3c(NC(=O)C4CC4)cccc3C(=O)N([C@@H](C)CO)C[C@@H]2C)cc1	inactive
C[C@@H]1CN([C@@H](C)CO)S(=O)(=O)c2ccc(C#CC3(O)CCCC3)cc2O[C@@H]1CN(C)C(=O)Nc1cccc(F)c1	inactive
O=C(O)c1ccc(CCO)s1	inactive
C[C@H](CO)N1C[C@H](C)[C@@H](CN(C)Cc2ccc(Cl)c(Cl)c2)Oc2ccc(NC(=O)NC3CCCCC3)cc2C1=O	inactive
CC(C)[C@H]1CC[C@@H](C)C[C@@H]1NC(=O)c1cccc2ccccc12	inactive
COC(=O)C1=C(C)NC(C)=C(C(=O)OC(C)(C)CN(C)CCC(c2ccccc2)c2ccccc2)[C@@H]1c1cccc([N+](=O)[O-])c1	active
Cc1noc(C)c1NC(=O)N(C)C[C@H]1Oc2c(NC(=O)NC(C)C)cccc2C(=O)N([C@@H](C)CO)C[C@H]1C	inactive
Cc1cc(C(=O)Nc2cccc3c2O[C@H](CN(C)S(=O)(=O)c2ccc(F)cc2)[C@@H](C)CN([C@H](C)CO)C3=O)n(C)n1	inactive
C[C@@H]1CN([C@@H](C)CO)S(=O)(=O)c2ccc(Br)cc2O[C@@H]1CN(C)C(=O)c1cnccn1	inactive
COc1ccc2c3c([nH]c2c1)[C@H](CO)N(C[C@]13CCN(CC1)CC1CCCC1)C(=O)Nc1cccc(c1)F	inactive
C[C@H](CO)N1C[C@H](C)[C@H](CN(C)Cc2ccc(Cl)c(Cl)c2)Oc2ccc(NC(=O)Nc3ccc4c(c3)OCO4)cc2CC1=O	active
